Screening data as filed in PubChem.
BoNT-F LC inh = BoNT/F light chain protease inhibitors, primary screen, biochemical, flow cytometry, MLPCN library. Botulinum neurotoxin type F light chain protease (Clostridium botulinum). Multiplex microsphere protease cleavage assay. inhibition, % at 10 µM. 0.22% of 360,000 active; in the data active = inhibition above about 35%, passing the limit was not always enough; inconclusive = no clear call, values can overlap the other calls; also: plate controls were buffer without enzyme for full effect and enzyme alone for no effect
PfHsp40 rescue = rescue of yeast from PfHsp40 toxicity, primary screen, S. cerevisiae, ATP luminescence; S. cerevisiae expressing PfHsp40, growth rescue; growth rescue, % at 12.5 µM; 0.68% of 340,000 active; in the data active = growth rescue above about 28%, passing the limit was not always enough; inconclusive = no clear call, values can overlap the other calls;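 also: yeast W303a lacking pdr1 and pdr3 grown in galactose medium; growth measured after three days at 30 °C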
MazEF act = activators of E. coli MazEF toxin-antitoxin RNase, primary screen, biochemical, fluorescence, uHTS; Endoribonuclease toxin MazF (Escherichia coli (strain K12)), P0AE70; FAM/BHQ RNA-DNA oligo cleavage fluorescence, 5 h; activation, % at 20 µM; 0.32% of 350,000 active; in the data active = activation above about 50%
Target sequence (P0AE70 whole entry, looked up): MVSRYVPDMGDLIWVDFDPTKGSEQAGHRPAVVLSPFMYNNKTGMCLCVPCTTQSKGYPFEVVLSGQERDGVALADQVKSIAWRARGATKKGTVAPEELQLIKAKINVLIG
Anthrax LF inh2 = Bacillus anthracis LF protease inhibitors, primary screen, biochemical, multiplex microsphere, MLPCN library; multiplex microsphere protease cleavage assay; AID 588501, 2011; Lethal factor (Bacillus anthracis), P15917; 0.12% of 360,000 active; inhibition, % at 10 µM; also: plate controls were buffer without enzyme for full effect and enzyme alone for no effect
BoNT A protease = BoNT/A light chain protease inhibitors, primary screen, biochemical, flow cytometry, MLPCN library | multiplex microsphere protease substrate cleavage | Botulinum neurotoxin type A light chain protease (Clostridium botulinum A str. ATCC 3502) | 0.17% of 360,000 active | inhibition, % at 10 µM; also: plate controls were buffer without enzyme for full effect and enzyme alone for no effect
Autofluor counter = compound fluorescence in toxin protease inhibitor counterscreen. 3.1% of 360,000 active. compound autofluorescence counterscreen, microsphere flow cytometry; hits give high values. AID 624483. fluorescence intensity (concentration not given with the values); in the data active = fluorescence intensity above about 16000; inconclusive = no clear call, values can overlap the other calls
Starred values were filed as active, the others as inactive. Shown are actives, neighbours in structure and some others; about 4.3% of the full set was active somewhere. Rule as the data show it, unless noted: active = inhibition above about 30%; inconclusive = no clear call, values can overlap the other calls; inactive = below that.

Results for Cn1c(SCC(=O)c2ccccc2)nnc1-c1ccccn1 ?
BoNT-F LC inh: inconclusive; PfHsp40 rescue: -0.9; MazEF act: 1.6; Anthrax LF inh2: 3.6; BoNT A protease: 0.7; Autofluor counter: 3879

What do the screens show for `Cc1cccc(NC(=O)CSCC(=O)N(C)CCOc2ccc(Cl)cc2)c1`?
BoNT-F LC inh: -0.4; PfHsp40 rescue: 3.4; MazEF act: 3.2; Anthrax LF inh2: -1.5; BoNT A protease: -1.3; Autofluor counter: inconclusive

How did N#Cc1ccc(NC(=O)C2CC(c3ccc(F)cc3)=NO2)cc1 (stereo unspecified) do in these assays?
BoNT-F LC inh: -2.6; PfHsp40 rescue: -0.9; MazEF act: -3.2; Anthrax LF inh2: -1.7; BoNT A protease: -0.3; Autofluor counter: 22651*

How did COc1cc(-n2cnnn2)ccc1S(=O)(=O)N1CCOCC1 do in these assays?
BoNT-F LC inh: -1.8; PfHsp40 rescue: -0.1; MazEF act: -1.8; Anthrax LF inh2: 0.6; BoNT A protease: inconclusive; Autofluor counter: 22844*

Results for O=C1NC(=O)c2cc(NC(=O)C3CCCO3)ccc21 (stereo unspecified) ?
BoNT-F LC inh: -1.2; PfHsp40 rescue: -0.7; MazEF act: -3.7; Anthrax LF inh2: -3.9; BoNT A protease: inconclusive; Autofluor counter: 22178*

What do the screens show for `COc1cc(NC(=S)N2CCN(C/C=C/c3ccccc3)CC2)cc(OC)c1`?
BoNT-F LC inh: -1.4; PfHsp40 rescue: -0.4; MazEF act: -10.3; Anthrax LF inh2: -0.8; BoNT A protease: -0.2; Autofluor counter: 1912

Results for O=C1CCc2ccccc2N1Cc1ccccc1 ?
BoNT-F LC inh: -22.4; PfHsp40 rescue: 1.4; MazEF act: -4.0; Anthrax LF inh2: -0.2; BoNT A protease: -3.3; Autofluor counter: 3670

How did Cc1ccc(C(=O)O/N=C(\N)c2ccc(Br)cc2)cc1C do in these assays?
BoNT-F LC inh: 5.1; PfHsp40 rescue: -0.5; MazEF act: 4.5; Anthrax LF inh2: 0.5; BoNT A protease: 0.3; Autofluor counter: 3885

Results for CCOC(=O)C1=NN(c2ccccc2)C2=NC(C)=C(C(=O)OC)C(c3cccs3)N12 (stereo unspecified) ?
BoNT-F LC inh: -4.6; PfHsp40 rescue: -2.3; MazEF act: -5.8; Anthrax LF inh2: 1.8; BoNT A protease: -0.6; Autofluor counter: 9628

Results for CC1CN(C2CCN(S(=O)(=O)Cc3ccccc3)CC2)CC(C)O1 (stereo unspecified) ?
BoNT-F LC inh: 1.5; PfHsp40 rescue: -0.6; MazEF act: 0.7; Anthrax LF inh2: -1.5; BoNT A protease: 0.2; Autofluor counter: 22746*

How did Cc1cc(C)cc(OCC(=O)NNC(=S)NC(=O)C2CC2)c1 do in these assays?
BoNT-F LC inh: -8.8; PfHsp40 rescue: 112.0*; MazEF act: 3.3; Anthrax LF inh2: -0.2; BoNT A protease: -1.0; Autofluor counter: 5913

Results for Cn1nc(-c2ccc(N3CCCCC3)c(NC(=O)c3ccco3)c2)c2ccccc2c1=O ?
BoNT-F LC inh: -1.7; PfHsp40 rescue: 1.3; MazEF act: -9.1; Anthrax LF inh2: -2.0; BoNT A protease: inconclusive; Autofluor counter: 23305*

How did COc1ccc(/C=N/NC(=O)CN(C)C(=O)OCc2ccccc2)cc1OC do in these assays?
BoNT-F LC inh: -0.3; PfHsp40 rescue: 1.3; MazEF act: 6.4; Anthrax LF inh2: -0.1; BoNT A protease: 2.6; Autofluor counter: 4026

Results for Cc1ccc(N2CC(C(=O)Nc3ccc(N(C)C)cc3)CC2=O)cc1C (stereo unspecified) ?
BoNT-F LC inh: -1.6; PfHsp40 rescue: -1.7; MazEF act: -3.2; Anthrax LF inh2: -3.4; BoNT A protease: 0.8; Autofluor counter: 19991*

Results for Cc1cccc(N2C(=O)CC(N3CCC(c4nc5ccccc5[nH]4)CC3)C2=O)c1 (stereo unspecified) ?
BoNT-F LC inh: 0.5; PfHsp40 rescue: 1.5; MazEF act: 9.9; Anthrax LF inh2: -6.8; BoNT A protease: -1.0; Autofluor counter: 6007

Results for COc1cccc(NC(C)C(=O)N2CC(C)OC(C)C2)c1 (stereo unspecified) ?
BoNT-F LC inh: 3.3; PfHsp40 rescue: 0.8; MazEF act: 8.2; Anthrax LF inh2: -2.3; BoNT A protease: inconclusive; Autofluor counter: 23137*

What do the screens show for `O=C(NCC1CCCO1)c1cccs1` (stereo unspecified)?
BoNT-F LC inh: -6.8; PfHsp40 rescue: -0.9; MazEF act: 0.7; Anthrax LF inh2: -0.1; BoNT A protease: inconclusive; Autofluor counter: 17278*

How did N#Cc1c2n(c3c(=O)n(Cc4ccc(Cl)cc4)cnc13)CCCCC2 do in these assays?
BoNT-F LC inh: -3.6; PfHsp40 rescue: 14.1; MazEF act: -7.2; Anthrax LF inh2: -0.5; BoNT A protease: 1.2; Autofluor counter: 3595

How did CCn1c(SCC(=O)NCc2ccco2)nc2c1c(=O)n(C)c(=O)n2C do in these assays?
BoNT-F LC inh: -1.8; PfHsp40 rescue: 0.8; MazEF act: 8.3; Anthrax LF inh2: -1.1; BoNT A protease: -0.7; Autofluor counter: 11516

How did c1ccc2c(C3OCC4(CCCCC4)CO3)cccc2c1 do in these assays?
BoNT-F LC inh: 1.6; MazEF act: 1.8; Anthrax LF inh2: 5.2; BoNT A protease: 0.3; Autofluor counter: 3423

What do the screens show for `C[C@H]1CN([C@@H](C)CO)C(=O)c2cc(NC(=O)NC3CCCCC3)ccc2O[C@H]1CN(C)C(=O)Nc1ccc(C(F)(F)F)cc1`?
BoNT-F LC inh: -0.9; PfHsp40 rescue: 0.5; MazEF act: -12.2; Anthrax LF inh2: -5.8; BoNT A protease: -0.1; Autofluor counter: 3922

How did COc1ccc(OC)c(C2SCCN2S(C)(=O)=O)c1 (stereo unspecified) do in these assays?
BoNT-F LC inh: 3.9; PfHsp40 rescue: 0.2; MazEF act: -0.6; Anthrax LF inh2: 0.6; BoNT A protease: 0.5; Autofluor counter: 22914*

Results for CCN1CCN(c2nc3ccccn3c(=O)c2/C=C(\C#N)S(=O)(=O)c2ccccc2)CC1 ?
BoNT-F LC inh: inconclusive; PfHsp40 rescue: 1.2; MazEF act: -0.2; Anthrax LF inh2: 32.7*; BoNT A protease: inconclusive; Autofluor counter: 4035

Results for CC(C)OC(=O)N(C)C[C@@H]1OCc2cnnn2CCCC(=O)N([C@H](C)CO)C[C@H]1C ?
BoNT-F LC inh: -4.8; MazEF act: 13.9; Anthrax LF inh2: -1.9; BoNT A protease: -0.1; Autofluor counter: 4017

What do the screens show for `O=C(CSCc1n[nH]c(=O)[nH]1)NCCOc1cccc(Oc2ccccc2)c1`?
BoNT-F LC inh: -4.5; PfHsp40 rescue: -1.1; MazEF act: -3.0; Anthrax LF inh2: 0.9; BoNT A protease: -1.0; Autofluor counter: 19843*

Results for COc1cc2c(cc1OC)CN(C(=O)CN1CCN(S(=O)(=O)c3ccccc3)CC1)CC2 ?
BoNT-F LC inh: -1.6; PfHsp40 rescue: -0.3; MazEF act: 6.9; Anthrax LF inh2: 2.9; BoNT A protease: 0.9; Autofluor counter: 6158

How did O=C(Nc1ccc(S(=O)(=O)Nc2nccs2)cc1)c1ccncc1 do in these assays?
BoNT-F LC inh: -0.4; Anthrax LF inh2: -2.6; BoNT A protease: 0.7; Autofluor counter: 6037
